Targets with a hit are over-represented here; the source holds about 8,800 in all. About 0.5% of all pairs of compound and target were hits. Unmarked numbers belong to inactive results.
What was measured:
Test in all cases: log2 fold change, soluble protein after heating vs DMSO (PISA); higher = thermal stabilisation; K562 lysate, 10 uM; active = over 0.2 and 3.5 SD of the protein, either way, in both replicates (recomputed)
[1] = compound: C/C(=N\NC(=O)C1=CC(=CC=C1)S(=O)(=O)N2CCOCC2)/C3=C(C=CC(=C3)Cl)O
Method in brief: (§1)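 K562 pellets were dounce-homogenised in PBS pH 7.4 with 1 mM MgCl2, and the crude extract at 1 mg/mL protein was treated with 10 μM compound for 30 min. Aliquots were heated for 3 min across 48°C-58°C, pooled, and brought to 0.5% NP-40 at 4°C; soluble protein was the supernatant after 21,000xg for 90 min. Soluble protein was quantified by TMTpro 16plex LC-MS/MS with channel sums equalised, and reported as log2 fold change in thermal stability against DMSO controls, with values from duplicates.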

[2] = compound: C1=CC2=C(C=CC(=C2)/C=C\3/C(=O)NC(=NCC4=CC=CS4)S3)N=C1
Method in brief: as §1

[3] = compound: C1=CC2=NC=CN=C2C=C1/C=C/3\C(=O)NC(=O)S3
Method in brief: as §1

[4] = compound: C1=CC=C(C=C1)C2=NC(=C(N2)C3=CC=NC=C3)C4=CC(=C(C=C4)Cl)O
Method in brief: as §1

[5] = compound: C1=CC=C2C(=C1)C3=NNC4=CC=CC(=C43)C2=O
Method in brief: as §1

[6] = compound: C1CCN(C1)C(=O)NC2=CC=CC(=C2)NC3=NC=C(C(=N3)NCCC4=CN=CN4)Br
Method in brief: as §1

[7] = compound: C1CN(CCC1(CC2=CC=C(C=C2)Cl)N)C3=NC=NC4=C3C=CN4
Method in brief: as §1

IRAK-1-4 Inhibitor I = compound: C1COCCN1CCN2C3=CC=CC=C3N=C2NC(=O)C4=CC(=CC=C4)[N+](=O)[O-] [IRAK-1-4 Inhibitor I]
Method in brief: as §1

ibrutinib = compound: C=CC(=O)N1CCC[C@@H](n2nc(-c3ccc(Oc4ccccc4)cc3)c3c(N)ncnc32)C1 [ibrutinib]
Method in brief: as §1

[8] = compound: CC(=O)c1cnc2ccc(-c3cc(Cl)c(O)c(Cl)c3)nc2c1N[C@H]1CC[C@H](CN(C)C)CC1
Method in brief: as §1

ralimetinib = compound: CC(C)(C)Cn1c(N)nc2ccc(-c3[nH]c(C(C)(C)C)nc3-c3ccc(F)cc3)nc21 [ralimetinib]
Method in brief: as §1

[9] = compound: CC(C)(O)CC(=O)NCCn1ccc2ncnc(Nc3ccc(Oc4cccc(C(F)(F)F)c4)c(Cl)c3)c21
Method in brief: as §1

[10] = compound: CC1=C(C(CC(=O)N1)C2=CC=C(C=C2)C(F)(F)F)C(=O)NC3=C(C=C4C(=C3)C=NN4)F
Method in brief: as §1

[11] = compound: CC1=C(C2=C(C=C1)C(=O)C3=CC=CC=C3N2CCCN)C
Method in brief: as §1

[12] = compound: CC1=C(C=C(C=C1)NC(=O)C2=CC(=CC=C2)C(C)(C)C#N)NC3=CC4=C(C=C3)N=CN(C4=O)C
Method in brief: as §1

[13] = compound: CC1=C(C=C(C=C1)NC(=O)C2=CC(=CC=C2)N(C)C)NC(=O)C3=CC=C(C=C3)O
Method in brief: as §1

[14] = compound: CC1=CC=C(C=C1)SC2=C3C=C(SC3=CN=C2)C(=O)N
Method in brief: as §1

erlotinib = compound: C#Cc1cccc(Nc2ncnc3cc(OCCOC)c(OCCOC)cc23)c1 [erlotinib]
Method in brief: as §1

[15] = compound: C1=CC(=CC=C1C2=NC3=C(N2)C=C(C=C3)C(=O)N)OC4=CC=C(C=C4)Cl
Method in brief: as §1

[16] = compound: CC(C)C1=C2N=C(C=C(N2N=C1)NCC3=CC=CC=C3)NCCCCCCN
Method in brief: as §1

Chain of UniProt P53355 (P53355 whole entry, looked up): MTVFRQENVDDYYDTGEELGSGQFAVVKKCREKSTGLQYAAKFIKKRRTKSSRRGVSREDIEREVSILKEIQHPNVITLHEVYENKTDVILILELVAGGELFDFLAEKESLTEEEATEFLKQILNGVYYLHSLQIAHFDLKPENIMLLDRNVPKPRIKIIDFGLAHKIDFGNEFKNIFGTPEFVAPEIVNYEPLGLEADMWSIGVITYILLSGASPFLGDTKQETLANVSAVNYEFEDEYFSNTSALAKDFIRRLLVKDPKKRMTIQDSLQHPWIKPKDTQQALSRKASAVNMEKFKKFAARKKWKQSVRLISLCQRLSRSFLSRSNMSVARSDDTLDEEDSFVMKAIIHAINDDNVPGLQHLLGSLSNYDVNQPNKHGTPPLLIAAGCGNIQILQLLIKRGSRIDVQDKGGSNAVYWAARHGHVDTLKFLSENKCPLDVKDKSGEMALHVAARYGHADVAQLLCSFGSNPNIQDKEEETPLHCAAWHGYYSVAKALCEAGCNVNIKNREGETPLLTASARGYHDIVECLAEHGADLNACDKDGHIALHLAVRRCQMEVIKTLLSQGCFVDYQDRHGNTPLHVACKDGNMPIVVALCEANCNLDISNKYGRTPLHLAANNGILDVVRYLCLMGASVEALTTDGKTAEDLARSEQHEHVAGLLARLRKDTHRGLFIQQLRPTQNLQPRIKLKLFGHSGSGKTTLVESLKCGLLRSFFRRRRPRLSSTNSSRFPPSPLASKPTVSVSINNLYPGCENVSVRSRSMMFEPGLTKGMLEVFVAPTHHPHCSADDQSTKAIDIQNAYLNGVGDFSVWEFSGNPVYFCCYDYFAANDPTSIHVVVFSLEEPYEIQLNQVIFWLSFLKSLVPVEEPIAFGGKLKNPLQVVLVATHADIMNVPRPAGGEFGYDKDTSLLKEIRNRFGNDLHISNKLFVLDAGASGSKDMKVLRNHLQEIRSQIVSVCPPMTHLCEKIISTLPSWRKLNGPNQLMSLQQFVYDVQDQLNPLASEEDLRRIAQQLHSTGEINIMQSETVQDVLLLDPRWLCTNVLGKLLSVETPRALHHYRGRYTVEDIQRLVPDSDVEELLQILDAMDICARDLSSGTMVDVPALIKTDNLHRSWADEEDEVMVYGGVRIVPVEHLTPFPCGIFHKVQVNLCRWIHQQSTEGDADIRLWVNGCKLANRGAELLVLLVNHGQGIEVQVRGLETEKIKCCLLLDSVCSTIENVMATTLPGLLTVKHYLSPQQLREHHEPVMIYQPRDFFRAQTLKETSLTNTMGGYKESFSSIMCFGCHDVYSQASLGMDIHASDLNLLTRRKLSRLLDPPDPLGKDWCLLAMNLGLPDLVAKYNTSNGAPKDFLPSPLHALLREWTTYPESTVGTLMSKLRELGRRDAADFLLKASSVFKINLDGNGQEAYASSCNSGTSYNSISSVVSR
Chain of UniProt Q8WXC6 (Q8WXC6 whole entry, looked up): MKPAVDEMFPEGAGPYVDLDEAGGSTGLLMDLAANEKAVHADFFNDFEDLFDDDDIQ
Chain of UniProt P57737 (P57737 whole entry, looked up): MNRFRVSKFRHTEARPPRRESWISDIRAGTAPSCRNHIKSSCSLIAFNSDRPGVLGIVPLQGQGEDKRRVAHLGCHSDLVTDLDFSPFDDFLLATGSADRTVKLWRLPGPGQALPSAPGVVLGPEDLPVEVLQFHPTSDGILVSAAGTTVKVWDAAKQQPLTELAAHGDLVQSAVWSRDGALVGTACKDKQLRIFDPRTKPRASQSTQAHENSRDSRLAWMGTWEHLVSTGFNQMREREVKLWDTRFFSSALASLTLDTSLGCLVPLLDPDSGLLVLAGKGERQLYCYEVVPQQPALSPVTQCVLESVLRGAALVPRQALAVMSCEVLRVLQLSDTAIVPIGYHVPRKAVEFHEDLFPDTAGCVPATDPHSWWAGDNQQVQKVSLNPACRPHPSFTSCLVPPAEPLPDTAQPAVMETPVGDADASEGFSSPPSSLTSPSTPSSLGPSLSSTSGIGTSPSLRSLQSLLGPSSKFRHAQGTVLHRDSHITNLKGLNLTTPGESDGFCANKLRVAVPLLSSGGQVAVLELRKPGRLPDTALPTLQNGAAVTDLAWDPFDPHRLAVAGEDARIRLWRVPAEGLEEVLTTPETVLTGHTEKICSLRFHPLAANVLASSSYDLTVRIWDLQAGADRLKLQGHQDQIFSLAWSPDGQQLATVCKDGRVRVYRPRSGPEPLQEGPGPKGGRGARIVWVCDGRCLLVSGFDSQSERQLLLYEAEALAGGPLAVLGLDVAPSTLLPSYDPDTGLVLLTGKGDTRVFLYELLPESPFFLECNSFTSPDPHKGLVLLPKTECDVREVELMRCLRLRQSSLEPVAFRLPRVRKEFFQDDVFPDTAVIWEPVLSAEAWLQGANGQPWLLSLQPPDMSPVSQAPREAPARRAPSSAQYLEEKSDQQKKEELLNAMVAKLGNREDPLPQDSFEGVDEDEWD
Chain of UniProt Q7L7V1 (Q7L7V1 whole entry, looked up): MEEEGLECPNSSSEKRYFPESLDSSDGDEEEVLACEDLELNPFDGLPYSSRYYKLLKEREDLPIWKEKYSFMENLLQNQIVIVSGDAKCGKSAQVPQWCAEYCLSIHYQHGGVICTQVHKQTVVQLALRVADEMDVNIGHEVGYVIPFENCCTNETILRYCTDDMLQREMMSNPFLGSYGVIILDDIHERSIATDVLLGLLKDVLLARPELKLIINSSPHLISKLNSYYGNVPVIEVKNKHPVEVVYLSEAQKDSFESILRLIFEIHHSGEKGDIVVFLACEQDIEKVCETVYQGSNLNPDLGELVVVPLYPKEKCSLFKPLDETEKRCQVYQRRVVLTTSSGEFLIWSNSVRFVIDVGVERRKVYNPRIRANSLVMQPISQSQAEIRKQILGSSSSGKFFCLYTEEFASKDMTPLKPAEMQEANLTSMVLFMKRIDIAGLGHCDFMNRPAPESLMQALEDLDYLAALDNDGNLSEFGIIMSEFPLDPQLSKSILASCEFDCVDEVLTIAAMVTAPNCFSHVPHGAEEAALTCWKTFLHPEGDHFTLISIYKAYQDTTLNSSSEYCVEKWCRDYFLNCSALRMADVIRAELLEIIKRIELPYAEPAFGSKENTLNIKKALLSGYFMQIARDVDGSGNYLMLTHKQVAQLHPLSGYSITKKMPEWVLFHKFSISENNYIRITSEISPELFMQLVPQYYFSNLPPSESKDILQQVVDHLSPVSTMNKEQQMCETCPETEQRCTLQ
Chain of UniProt Q16527 (Q16527 whole entry, looked up): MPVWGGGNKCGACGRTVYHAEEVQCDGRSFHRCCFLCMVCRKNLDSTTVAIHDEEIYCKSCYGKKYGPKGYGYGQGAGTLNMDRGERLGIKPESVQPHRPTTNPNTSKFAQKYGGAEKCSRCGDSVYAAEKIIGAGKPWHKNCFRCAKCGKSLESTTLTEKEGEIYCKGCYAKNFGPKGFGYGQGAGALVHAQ
Chain of UniProt Q9BW66 (Q9BW66 whole entry, looked up): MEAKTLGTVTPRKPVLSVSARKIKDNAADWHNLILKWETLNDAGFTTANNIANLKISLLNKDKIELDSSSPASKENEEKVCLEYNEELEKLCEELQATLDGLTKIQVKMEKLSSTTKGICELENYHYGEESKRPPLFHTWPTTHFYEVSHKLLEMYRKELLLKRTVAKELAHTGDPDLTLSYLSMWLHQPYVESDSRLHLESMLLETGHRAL
Chain of UniProt G9CGD6 (G9CGD6 whole entry, looked up): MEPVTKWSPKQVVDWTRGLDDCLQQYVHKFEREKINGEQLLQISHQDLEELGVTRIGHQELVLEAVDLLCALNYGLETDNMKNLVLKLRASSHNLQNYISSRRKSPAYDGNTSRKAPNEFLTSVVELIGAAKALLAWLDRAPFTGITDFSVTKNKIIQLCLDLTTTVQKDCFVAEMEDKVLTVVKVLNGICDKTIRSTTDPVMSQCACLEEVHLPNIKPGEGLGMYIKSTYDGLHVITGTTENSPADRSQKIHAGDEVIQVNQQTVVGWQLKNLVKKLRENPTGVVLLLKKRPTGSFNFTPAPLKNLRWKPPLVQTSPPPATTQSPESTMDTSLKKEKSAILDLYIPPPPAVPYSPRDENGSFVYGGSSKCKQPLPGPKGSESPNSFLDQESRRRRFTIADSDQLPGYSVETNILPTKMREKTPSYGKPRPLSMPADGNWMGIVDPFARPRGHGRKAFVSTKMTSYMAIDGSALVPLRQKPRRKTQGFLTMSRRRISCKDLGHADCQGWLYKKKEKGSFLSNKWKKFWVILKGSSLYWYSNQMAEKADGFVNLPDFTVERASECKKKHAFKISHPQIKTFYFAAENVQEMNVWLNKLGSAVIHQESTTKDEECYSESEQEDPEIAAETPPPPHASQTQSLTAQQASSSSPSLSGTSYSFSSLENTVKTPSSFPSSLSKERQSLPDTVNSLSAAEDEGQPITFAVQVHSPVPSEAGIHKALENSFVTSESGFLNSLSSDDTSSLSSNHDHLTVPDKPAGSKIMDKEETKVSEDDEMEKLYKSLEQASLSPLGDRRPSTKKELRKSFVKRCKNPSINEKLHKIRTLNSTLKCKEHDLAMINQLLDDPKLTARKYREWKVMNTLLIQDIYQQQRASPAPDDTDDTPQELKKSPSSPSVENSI
Chain of UniProt Q9Y6M4 (Q9Y6M4 whole entry, looked up): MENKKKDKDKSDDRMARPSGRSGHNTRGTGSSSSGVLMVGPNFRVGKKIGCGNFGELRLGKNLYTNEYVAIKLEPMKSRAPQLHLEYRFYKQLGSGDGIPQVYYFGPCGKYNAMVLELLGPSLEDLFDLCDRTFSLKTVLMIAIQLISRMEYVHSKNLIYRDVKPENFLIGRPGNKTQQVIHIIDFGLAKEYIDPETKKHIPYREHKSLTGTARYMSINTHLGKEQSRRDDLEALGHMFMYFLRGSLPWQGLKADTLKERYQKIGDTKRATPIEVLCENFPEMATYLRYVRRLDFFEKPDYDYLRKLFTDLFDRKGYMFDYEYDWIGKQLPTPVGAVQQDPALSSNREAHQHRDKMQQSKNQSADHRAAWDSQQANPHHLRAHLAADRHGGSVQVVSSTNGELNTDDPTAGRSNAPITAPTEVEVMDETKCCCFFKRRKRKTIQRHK

| Target | log2 fold change [1] | log2 fold change [2] | log2 fold change [3] | log2 fold change [4] | log2 fold change [5] | log2 fold change [6] | log2 fold change [7] | log2 fold change (IRAK-1-4 Inhibitor I) | log2 fold change (ibrutinib) | log2 fold change [8] | log2 fold change (ralimetinib) | log2 fold change [9] | log2 fold change [10] | log2 fold change [11] | log2 fold change [12] | log2 fold change [13] | log2 fold change [14] | log2 fold change (erlotinib) | log2 fold change [15] | log2 fold change [16] |
| --- | --- | --- | --- | --- | --- | --- | --- | --- | --- | --- | --- | --- | --- | --- | --- | --- | --- | --- | --- | --- |
| CINP isoform 3 (UniProt Q9BW66) | 0.016 | 0.015 | -0.015 | 0.081 | -0.102 | -0.015 | -0.056 | 0.074 | 0 | -0.012 | 0.047 | -0.051 | 0.072 | -0.168 | 0.039 | 0.009 | -0.005 | – | – | – |
| DHX32 (UniProt Q7L7V1) | -0.091 | -0.052 | – | 0.013 | 0.038 | -0.145 | 0.044 | 0.036 | – | – | 0.096 | -0.144 | 0.016 | – | -0.023 | 0.017 | – | -0.083 | 0.098 | -0.387 (active) |
| CSRP2 (UniProt Q16527) | – | – | -0.097 | – | – | 0.043 | -0.003 | – | 0.054 | – | – | – | – | – | 0.271 | – | – | – | – | – |
| CORO7 (UniProt P57737) | 0.01 | -0.089 | – | -0.023 | -0.047 | -0.07 | 0.064 | 0.091 | – | – | -0.039 | 0.06 | -0.202 | 0.067 | -0.229 | 0.134 | – | -0.001 | 0.291 | -0.076 |
| COPS9 (UniProt Q8WXC6) | – | – | – | 0.081 | – | – | – | -0.371 | – | -0.059 | 0.146 | -0.213 | – | – | – | 0.172 | -0.184 | -0.01 | -0.362 | 0.173 |
| CNOT2 (UniProt F8VRS8) | – | – | – | – | – | – | – | – | – | – | – | – | – | – | – | – | – | 0.307 | 0.101 | -0.001 |
| CNK3/IPCEF1 isoform 2 (UniProt G9CGD6) | -0.008 | -0.082 | – | -0.051 | 0.053 | 0.014 | -0.048 | 0.105 | – | – | 0.215 | -0.138 | – | 0.075 | – | 0 | – | 0.065 | 0.038 | -0.096 |
| CLIP1, A0A3B3ITA2 | 0.025 | 0.004 | – | -0.039 | -0.103 | – | – | 0.121 | – | – | 0.156 | -0.173 | – | – | 0.019 | -0.215 | – | – | – | – |
| DAPK1 isoform 3 (UniProt P53355) | -0.17 | -0.274 | – | 0.061 | 0.181 | – | – | 0.008 | – | 0.35 | 0.041 | 0 | 0.138 | 0.017 | -0.151 | -0.026 | -0.094 | -0.015 | -0.306 | -0.077 |
| CSNK1G3 isoform 4 (UniProt Q9Y6M4) | – | – | – | – | – | – | – | – | – | 0.235 | – | – | – | – | – | – | -0.142 | – | – | – |

From the supplement of paper PMC10849652
